The text below walks through data of PubChem BioAssay (Tox21).

A short description of assay [1]: qHTS assay to identify small molecule antagonists of the glucocorticoid receptor (GR) signaling pathway - cell viability counter screen (AID 720693). Further: nearly all actives have a fitted effect of over 55% in size.
Assay [2] in a line: qHTS assay for identifying genotoxic compounds that show differential cytotoxicity against isogenic chicken DT40 cell lines with known DNA damage response pathways - wild type cell line (AID 743012). Further: nearly all actives have a fitted effect of over 60% in size. In short, it runs like this: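 Parental DNA repair-proficient DT40 cells, 300 per well, were pre-incubated ~0.5 h at 37 C/5% CO2, pin-dosed with compounds in DMSO, then incubated 40 h. Viability was read as CellTiter-Glo luminescence after 30 min at room temperature.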
Background: qHTS replaces the single test concentration by a dilution series.

Assay [3] in a line: qHTS assay for identifying genotoxic compounds that show differential cytotoxicity against isogenic chicken DT40 cell lines with known DNA damage response pathways - Rev3 mutant cell line (AID 743014). Further: nearly all actives have a fitted effect of over 55% in size.
Assay [4] can be described thus: qHTS assay for identifying genotoxic compounds that show differential cytotoxicity against isogenic chicken DT40 cell lines with known DNA damage response pathways - Rad54/Ku70 mutant cell line (AID 743015). Further: nearly all actives have a fitted effect of over 60% in size.
The nature of assay [5]: qHTS assay to identify small molecule antagonists of the androgen receptor (AR) signaling pathway - cell viability counter screen (AID 743033; further: nearly all actives have a fitted effect of over 45% in size).
The nature of assay [6]: qHTS assay to identify small molecule antagonists of the androgen receptor (AR) signaling pathway using the MDA cell line - cell viability counter screen (AID 743041; further: nearly all actives have a fitted effect of over 45% in size). In outline: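 MDA-kb2 AR-luc cells (MMTV-luciferase, AR/GR responsive) treated with compounds plus R1881 agonist for 16 h at 37C. CellTiter-Fluor added at 15.5 h; fluorescence read after 30 min in the same wells.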

The structures appear in SMILES notation. Several values for one entry are separate records, joined by “and”; a condition that tells them apart may be missing. Identical values can stand only once. Records with an inconclusive call do not appear. Activity calls are given as the source filed them. The call rests on the fitted dose curve; in most records, active means well fitted curve in the direction sought with a large enough effect in the repeat runs; inconclusive means weak or mixed curves; inactive means no such curve, though single readings can be large; an effect the other way counts as inactive or inconclusive.
Potency means the concentration at half of the fitted maximal effect.

For the compound `Cc1c(-c2ccc(O)cc2)n(Cc2ccc(OCCN3CCCCCC3)cc2)c2ccc(O)cc12`, the Potency result in assay [1] was “inactive”. Besides, the results for the Potency in assay [2], in assay [3] and in assay [4] were 11.9 µM (active), 13.3 µM (active) and 13.3 µM (active), respectively.
In the case of `Oc1c(Br)cc(Br)c2cccnc12`, the Potency result in assay [1], in assay [5] and in assay [6] was “inactive” in each case. In addition, the Potency is 11.9 µM (active) in assay [2], 11.9 µM (active) in assay [3] and 13.3 µM (active) in assay [4].
For `C=C(c1ccc(C(=O)O)cc1)c1cc2c(cc1C)C(C)(C)CCC2(C)C`, the results for the Potency in assay [1], in assay [3] and in assay [4] were 13.4 µM (active), 77 µM (active) and 68.6 µM (active), respectively. Further, the Potency entry in assay [2], in assay [5] and in assay [6] was “inactive” in each case.
As to `COc1cccc(CCc2ccccc2OCC(CN(C)C)OC(=O)CCC(=O)O)c1` (configuration not stated), the Potency result in assay [1], in assay [5] and in assay [6] was “inactive” each time. Further, the Potency is 8.41 µM (active) in assay [2], 10.6 µM (active) in assay [3] and 11.9 µM (active) in assay [4].
As for `CC(C)c1cccc(C(C)C)c1N1C(=O)c2ccc(O)cc2C1=O`, the Potency in assay [1] was 43.6 µM (active); in assay [2], 8.63 µM (active); in assay [3], 7.7 µM (active); in assay [4] it was 8.63 µM (active); in assay [5] it was 38.9 µM (active). Besides, the Potency result in assay [6] was “inactive”.
For the compound `O=C(O)CCCCCCC(=O)O`, the Potency result in assay [1], in assay [2], in assay [3], in assay [4], in assay [5] and in assay [6] was “inactive” each time.
`CCCCCCCCCC(=O)N(C)C`: the Potency result in assay [1], in assay [2], in assay [3], in assay [4], in assay [5] and in assay [6] was “inactive” in each case.
Take `CCCCCCCCCCCCOC(=O)c1cc(O)c(O)c(O)c1`: the Potency was 27.4 µM (active) and 34.7 µM (active) in assay [1]; 609 nM (active) and 386 nM (active) in assay [2]; 384 nM (active) and 273 nM (active) in assay [3]; 342 nM (active) and 217 nM (active) in assay [4]; 54.9 µM (active) in assay [5]; 54.5 µM (active) in assay [6].
Regarding `O=C(Nc1ccc(Cl)cc1)Nc1ccc(Cl)c(C(F)(F)F)c1`, the Potency in assay [1] was 21.3 µM (active); in assay [2], 4.22 µM (active); in assay [3], 5.31 µM (active); in assay [4], 5.31 µM (active); in assay [5], 6.01 µM (active); in assay [6], 23.7 µM (active).
For the compound `COC(=O)CC#N`, the Potency entry in assay [1], in assay [2], in assay [3], in assay [4], in assay [5] and in assay [6] was “inactive” each time.
In the case of `Cc1cccc(Br)c1`, the Potency result in assay [1], in assay [2], in assay [3], in assay [4], in assay [5] and in assay [6] was “inactive” in each case.
For `O=S(=O)(O)CCCN1CCOCC1`, the Potency result in assay [1], in assay [2], in assay [3], in assay [4], in assay [5] and in assay [6] was “inactive” in each case.
As to `CCCCCCCC/C=C\CCCCCCCC(=O)OCCOC(=O)CCCCCCC/C=C\CCCCCCCC`, the Potency result in assay [1], in assay [2], in assay [3], in assay [4], in assay [5] and in assay [6] was “inactive” each time.
For the compound `S=P(N1CC1)(N1CC1)N1CC1`, the Potency entry in assay [1], in assay [5] and in assay [6] was “inactive” in each case. In addition, the Potency was 21.1 µM (active) in assay [2]; 944 nM (active) and 319 nM (active) in assay [3]; 26.6 µM (active) and 11.4 µM (active) in assay [4].
Turning to `ClC/C=C\CCl`, the Potency result in assay [1], in assay [2], in assay [3], in assay [4], in assay [5] and in assay [6] was “inactive” throughout.
Turning to `CCCCCCCOC(=O)c1ccc(O)cc1`, the Potency in assay [1] is 49 µM (active); in assay [3], 43.3 µM (active); in assay [4], 54.5 µM (active) and 48.6 µM (active). Besides, the Potency result in assay [2], in assay [5] and in assay [6] was “inactive” in each case.
Consider `CSc1ccc2c(c1)N(CCC1CCCCN1C)c1ccccc1S2` (configuration not stated), for which the Potency in assay [1] was 54.7 µM (active); in assay [2], 5.96 µM (active) and 21.6 µM (active); in assay [3], 6.68 µM (active) and 17.2 µM (active); in assay [4], 9.44 µM (active) and 19.3 µM (active); in assay [5], 23.9 µM (active) and 21.8 µM (active). Moreover, the Potency entry in assay [6] was “inactive”.
On to `Cc1cccc(C)c1NC(=O)CN1CCN(CCCC(c2ccc(F)cc2)c2ccc(F)cc2)CC1`, for which the Potency entry in assay [1], in assay [5] and in assay [6] was “inactive” in each case. In addition, the Potency is 4.03 µM (active) in assay [2], 5.69 µM (active) in assay [3] and 7.17 µM (active) in assay [4].
On to `CC(C)=C1CC[C@@H](C)CC1=O`, for which the Potency entry in assay [1], in assay [2], in assay [3], in assay [4], in assay [5] and in assay [6] was “inactive” throughout.
Take `C1CC(COCC2CO2)CCC1COCC1CO1` (configuration not stated): the Potency result in assay [1], in assay [5] and in assay [6] was “inactive” each time. Further, the Potency in assay [2] was 30.6 µM (active); in assay [3], 6.86 µM (active); in assay [4] it was 19.3 µM (active).
As to `C/C=C/C=N/NC(=O)c1ccncc1`, the Potency entry in assay [1], in assay [2], in assay [3], in assay [4], in assay [5] and in assay [6] was “inactive” each time.
With `S=C(SSSSSSC(=S)N1CCCCC1)N1CCCCC1`, the Potency entry in assay [1] was “inactive”. For the same compound, the Potency in assay [2] is 0.674 µM (active); in assay [3], 0.425 µM (active); in assay [4], 0.674 µM (active); in assay [5], 0.68 µM (active); in assay [6], 1.51 µM (active).
In the case of `CC=O`, the Potency in assay [1] is 25.7 µM (active); in assay [2], 0.0717 µM (active); in assay [3], 0.057 µM (active); in assay [4] it was 0.0717 µM (active); in assay [5], 22.9 µM (active); in assay [6], 63.9 µM (active).
For `O=C1NCN(c2ccccc2)C12CCN(CCCC(c1ccc(F)cc1)c1ccc(F)cc1)CC2`, the Potency was 21.3 µM (active) in assay [1]; 6.68 µM (active) in assay [2]; 10.6 µM (active) in assay [3]; 9.44 µM (active) in assay [4]; 29.8 µM (active) in assay [6]. Further, the Potency result in assay [5] is “inactive”.
